# Laboratory results: the antibiotic and cytotoxicity screens of Wong et al. (2023)
# The campaign covered roughly 39,000 compounds. About 3,300 (8.5%) were called active. The full list was thinned out, with actives kept by preference.
# Test system: HepG2
# Experiment: cytotoxicity call (relative viability < 0.9)
# Conditions: 10 µM
row,SMILES,cytotoxicity call
1,COc1ccc(CCN2C(=O)[C@@]3(c4ccc([N+](=O)[O-])cc4)CC(=O)N(C4CCCCC4)[C@@H]3c3ccc(CO)cc32)cc1,inactive
2,Cc1ccc(S(=O)(=O)Nc2ccc3c(c2)CC(=O)N([C@@H](C)CO)C[C@@H](C)[C@@H](CN(C)C(=O)NC(C)C)O3)cc1,inactive
3,Cc1ccc(S(=O)(=O)N(C)C[C@@H]2Oc3ncc(C#Cc4cccc(F)c4)cc3C(=O)N([C@H](C)CO)C[C@@H]2C)cc1,active
4,C[C@H](CO)N1C[C@H](C)[C@@H](CN(C)CC2CC2)OCCCC[C@H](C)Oc2ccc(NC(=O)Nc3ccccc3)cc2C1=O,inactive
5,C[C@@H]1CCCCO[C@H](CN(C)Cc2ccc(Cl)c(Cl)c2)[C@H](C)CN([C@@H](C)CO)C(=O)c2cc(NC(=O)Nc3ccc4c(c3)OCO4)ccc2O1,active
6,COc1ccc(CNC(=O)C[C@@H]2C[C@H]3c4cc(NS(=O)(=O)c5ccc(F)cc5)ccc4O[C@H]3[C@@H](CO)O2)cc1,inactive
7,CNC[C@H]1Oc2ccc(NS(=O)(=O)c3cn(C)cn3)cc2CC(=O)N([C@@H](C)CO)C[C@H]1C,inactive
8,C[C@H]1CCCCO[C@@H](CN(C)C(=O)NC2CCCCC2)[C@@H](C)CN([C@@H](C)CO)C(=O)c2cc(NC(=O)Nc3ccc(F)cc3)ccc2O1,active
9,COCCOC(=O)N1C(=O)[C@@]2(c3cc(C#CC4(O)CCCCCC4)ccc31)[C@H](c1ccc(OCCO)cc1)N1[C@H](c3ccccc3)[C@H](c3ccccc3)OC(=O)[C@H]1[C@@H]2C(N)=O,inactive
10,C[C@H]1CN([C@@H](C)CO)C(=O)c2cccc(NC(=O)Nc3ccc(C(F)(F)F)cc3)c2O[C@H]1CN(C)C(=O)Nc1ccc(C(F)(F)F)cc1,inactive
11,C[C@@H]1CCCCO[C@@H](CN(C)C(=O)C2CCCCC2)[C@@H](C)CN([C@@H](C)CO)C(=O)c2cc(NC(=O)Nc3ccccc3)ccc2O1,active
12,Cc1noc(C)c1NC(=O)N(C)C[C@@H]1Oc2ccc(NS(=O)(=O)c3ccccc3)cc2C(=O)N([C@@H](C)CO)C[C@H]1C,inactive
13,CC(O)C(=O)Nc1c(I)c(C(=O)NC(CO)CO)c(I)c(C(=O)NC(CO)CO)c1I (centres undefined),inactive
14,Cc1ccc(S(=O)(=O)N(C)C[C@@H]2OCCCC[C@H](C)Oc3ccc(NC(=O)NC4CCCCC4)cc3C(=O)N([C@H](C)CO)C[C@H]2C)cc1,active
15,C[C@H]1CN([C@@H](C)CO)C(=O)c2cc(C#CCN(C)C)cnc2O[C@H]1CN(C)C(=O)c1ccc2c(c1)OCO2,inactive
16,C[C@@H]1CN([C@@H](C)CO)C(=O)c2cc(C#CC3CC3)cnc2O[C@H]1CN(C)S(=O)(=O)c1cccc(F)c1,inactive
17,C[C@H]1CN([C@@H](C)CO)C(=O)CCCn2cc(nn2)CO[C@H]1CN(C)Cc1ccc2c(c1)OCCN2C,inactive
